Data on 32 compounds can be found in PubChem BioAssay (NCI).

This is part of a sample that, as a whole, favours compounds with a hit. Of some 83,000 tested, about 20% had one in any assay.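 96-well plates, one dose, 48 hours. Percent growth reported; active if below 10.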 Unmarked numbers belong to inactive results. Active and inactive are the calls of the source.

The assay relates to M14 melanoma. Put plainly: NCI-60 one-dose screen, 48 h (100 = growth as untreated, 0 = no growth, -100 = all killed). Conditions: 10 µM unless noted.
In the case of `COc1cc(C2=NN(C(C)=O)C(c3ccc(N4CCOCC4)cc3)C2)cc(OC)c1OC` (configuration not stated), the growth is 84.1%.
As to `COc1ccc([C@H]2[C@H](O)C(=O)N2c2cc(OC)c(OC)c(OC)c2)cc1Cl`, the growth is 10.3%.
The same measure for `COc1ccc(/C=C/C(=O)c2nnn(-c3ccc(C(=O)O)cc3)c2C)cc1OC`: 92.6%.
The value for `O=[N+]([O-])c1ccc(-c2nnc(SCc3ccc(O)c4ncccc34)n2-c2ccccc2)cc1` was 24.2%.
The same measure for `CC(C)C(=O)Nc1ccc(-c2nc(-c3cccc(O)c3)c(-c3ccnc(Br)c3)[nH]2)cc1`: 49.4%; for `CCOC(=O)c1c(NCC(=O)Nc2cccc(Cl)c2)sc2c1CCCC2`: 83.2%.
Turning to `O=S(=O)(Nc1cc(Cl)cc(Cl)c1)c1ccc(-c2cnc(C3CC3)o2)cc1`, the growth is 19.9%.
Consider `COc1cc2c3c(n(CCCNC4CCC4)c(=O)c2cc1OC)-c1cc2c(cc1C3=O)OCO2`, for which the growth is -78% (active).
The same measure for `CCOC(=O)Nc1cccc(-n2cnc3cc(-c4ccc(O)cc4)ccc32)c1`: 29.6%; for `CC(=O)NC(C)(C)C(=O)N[C@@H](C)C(=O)NC(C)(C)C(=O)N[C@@H](C)C(=O)NC(C)(C)C(=O)N[C@@H](C)C(=O)N[C@@H](CCC(N)=O)C(=O)NC(C)(C)C(=O)N[C@H](C(=O)NC(C)(C)C(=O)NCC(=O)N[C@@H](CC(C)C)C(=O)NC(C)(C)C(=O)N1CCC[C@H]1C(=O)N[C@H](C(=O)NC(C)(C)C(=O)NC(C)(C)C(=O)N[C@@H](CCC(N)=O)C(=O)N[C@@H](CCC(N)=O)C(=O)N[C@H](CO)CC1CCCCC1)C(C)C)C(C)C`: 4.76% [5 µM] (active); for `Cc1nn(-c2ccc(Cl)cc2)c(C)c1N=Nc1ccc2oc(=O)ccc2c1`: 104%.
The value for `O=C(NCCNc1cc(-c2cn(-c3ccccc3)nc2-c2cccc(O)c2)ccn1)Nc1ccc(Cl)c(C(F)(F)F)c1` was 48.3%; that for `CN(c1ccc(Br)cc1)S(=O)(=O)c1ccc(-c2cnc(C3CC3)o2)cc1` was 8.2% (active); that for `CC(C)C[C@H]1C(=O)O[C@H](C(C)C)C(=O)N(C)[C@@H](C(C)C)C(=O)O[C@H](C(C)C)C(=O)N(C)[C@@H](C(C)C)C(=O)O[C@H](C(C)C)C(=O)N1C` was 18.5%.
In the case of `CCCC(=O)NC(c1cccnc1)c1cc(Cl)c2cccnc2c1O` (configuration not stated), the growth is 44%.
The same measure for `Nc1nc(-c2cccc([N+](=O)[O-])c2)c(N=Nc2ccccc2[N+](=O)[O-])s1`: 50.7%; for `C#C[C@]1(O)CC[C@H]2[C@@H]3CC=C4c5sc(Nc6nc(C)cc(OC)n6)nc5CC[C@]4(C)[C@H]3CC[C@@]21C`: 27%.
The value for `CN1CCN(c2ccc(NC(=O)Nc3ccc4c(ccn4-c4cccc(C(N)=O)n4)c3)cc2C(F)(F)F)CC1` was -47% (active); that for `COc1ccc(NS(=O)(=O)c2ccc(-c3cnc(C4CC4)o3)cc2)cc1Cl` was 21.1%; that for `CC1OC(O[C@@H]2C(O)C(CO)OC(O[C@H]3COC(O[C@H]4CC[C@]5(C)[C@H]6CC[C@]78OC[C@@]9(CC[C@](C)(C=O)C[C@H]97)[C@H](O)C[C@@]8(C)[C@]6(C)CC[C@H]5C4(C)C)[C@@H](OC4OC(CO)[C@@H](O)[C@@H](O)[C@@H]4O)[C@@H]3O)[C@H]2OC2OC[C@@H](O)[C@@H](O)[C@@H]2O)[C@@H](O)[C@@H](O)[C@H]1O` (some centres not stated) was -47.3% (active).
The same measure for `COc1ccc(-c2ccc3c4c(cccc24)C(=O)N(N2C(=O)c4cccc5cccc(c45)C2=O)C3=O)cc1`: 94.1%; for `N#Cc1c(NC(=O)c2ccc(F)c(Cl)c2)sc2c1CCC(=O)C2`: -17.8% (active); for `Nc1ccc(-c2nnc(SCc3ccc(O)c4ncccc34)o2)cc1`: -38.8% (active).
For `IP(CCCCCCCCCCSc1n(Cc2ccc3ccccc3c2)c(-c2ccccc2)c(-c2ccccc2)[n+]1Cc1ccc2ccccc2c1)(c1ccccc1)(c1ccccc1)c1ccccc1`, the growth is -61.2% (active).
The value for `Cc1cc(Cl)cc(NS(=O)(=O)c2ccc(-c3cnc(C4CC4)o3)cc2)c1` was 13.1%; that for `COc1cc(/C=N/n2cnc3oc(-c4ccccc4)cc3c2=N)cc(CN2CCCCC2)c1O` was -83.5% (active); that for `CCOC(=O)c1c(NC(=O)c2ccc(C(C)(C)C)cc2)sc2cc(OCCN3CCCCC3)ccc12` was 89.3%.
The same measure for `NS(=O)(=O)Oc1ccc2nc(Nc3ccc(F)c(F)c3)ccc2c1`: 87.9%; for `CC(=O)c1sc(Nc2cccc(Nc3nc(C)c(C)s3)c2)nc1C`: 51.3%; for `CCCCCCNC(=O)Oc1ccc(/C(=C(\C)c2ccc(OC)cc2)c2ccc(OCCN(C)C)cc2)cc1`: 6.24% (active).
The value for `Cc1cccc(NC(c2cc3cccc4ccc5cccc2c5c43)c2nnnn2C(C)(C)C)c1C` (configuration not stated) was 94.4%; that for `Brc1cccc(/C=N/Nc2nc(N/N=C/c3cccc(Br)c3)nc(N3CCOCC3)n2)c1` was 31.7%.
